Positions count from the first letter of the chain named.
What was measured:
Assay in all cases: HT-SELEX; high values mean tight binding
Details in all cases: protein: recombinant; vector His6-GST; dsDNA, one strand shown
[1] = molecular target: T1, SALL4 ZFC4 WT (HT-SELEX) (Mus musculus, UniProt Q8BX22 870-940)
T1 sequence: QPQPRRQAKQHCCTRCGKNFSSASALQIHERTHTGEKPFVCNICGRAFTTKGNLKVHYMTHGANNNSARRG
How it was run: (§1)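 Up to 6 cycles of selection were run in triplicate. In each, purified recombinant mouse SALL4 zinc finger cluster 4 (residues 870–940, 1 µg) was incubated with library DNA (1.5 µg first cycle, 200 ng later) in 100 µl of 10 mM Tris–HCl pH 7.5, 50 mM NaCl, poly(dI-dC), DTT for 10 min at room temperature, then complexes were captured on Ni2+ beads, washed and PCR-amplified; final pools were MiSeq-sequenced and scanned for 6-mers. Binding signal is each canonical k-mer's read fraction as fold change versus the initial random library.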

[2] = molecular target: T2, SALL4 ZFC4 R900W (HT-SELEX) (Mus musculus, UniProt Q8BX22 870-940, R900W)
T2 sequence: T1 sequence with R31W
How it was run: as §1

[3] = molecular target: T3, SALL4 ZFC4 G921D (HT-SELEX) (Mus musculus, UniProt Q8BX22 870-940, G921D)
T3 sequence: T1 sequence with G52D
How it was run: as §1

Sequence | binding signal [1] | binding signal [2] | binding signal [3]
AAGAGT | 1.418 ± 0.0105 fold-change vs cycle 0 | 1.59 ± 0.0431 fold-change vs cycle 0 | 1.48 ± 0.0973 fold-change vs cycle 0
CAATTG | 1.09 ± 0.0289 fold-change vs cycle 0 | 1.247 ± 0.0104 fold-change vs cycle 0 | 1.28 ± 0.0217 fold-change vs cycle 0
TATAAA | 3.97 ± 0.451 fold-change vs cycle 0 | 2.53 ± 0.209 fold-change vs cycle 0 | 2.14 ± 0.302 fold-change vs cycle 0
CAGTAA | 1.35 ± 0.0452 fold-change vs cycle 0 | 1.48 ± 0.063 fold-change vs cycle 0 | 1.37 ± 0.109 fold-change vs cycle 0
CGTGAG | 0.437 ± 0.0456 fold-change vs cycle 0 | 0.501 ± 0.006 fold-change vs cycle 0 | 0.607 ± 0.0306 fold-change vs cycle 0
GGAAAC | 0.775 ± 0.0365 fold-change vs cycle 0 | 0.874 ± 0.0459 fold-change vs cycle 0 | 0.9097 ± 0.00842 fold-change vs cycle 0

Reference: PMC9838217, “Structure of SALL4 zinc finger domain reveals link between AT-rich DNA binding and Okihiro syndrome”
